About 35 (0.06%) of roughly 62,000 compounds were called active. For the sample, actives were picked, then their nearest neighbours and some compounds at random. Values without a mark were called inactive. Rule as the data show it: active = inhibition above about 32% (passing the limit was not always enough); inconclusive = no clear call, values can overlap the other calls.

As a reminder, the inhibition is the relative decrease from the control value, in per cent.

In this test the target is Cathepsin S (Homo sapiens) (UniProt P25774). The test is described as follows: inhibitors of human cathepsin S, biochemical, compound mixtures (AID 501).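 Also: 0% = enzyme without compound and 100% = blank without enzyme.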 The following applies: recombinant cathepsin S, AMC dipeptide fluorescence, pooled mixtures; stronger effect = higher value;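 tested at 5 µM per compound within 10-compound mixtures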.
Chain of Cathepsin S (Homo sapiens) (P25774 115-331 limits assumed): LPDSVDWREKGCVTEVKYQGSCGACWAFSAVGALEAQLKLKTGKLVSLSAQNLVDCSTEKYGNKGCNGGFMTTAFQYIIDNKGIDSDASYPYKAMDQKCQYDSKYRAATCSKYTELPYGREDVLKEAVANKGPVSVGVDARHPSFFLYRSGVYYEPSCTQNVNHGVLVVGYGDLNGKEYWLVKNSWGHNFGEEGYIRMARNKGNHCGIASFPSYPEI
Regarding `O=C(CN(c1ccc2c(c1)OCCO2)S(=O)(=O)c1ccccc1)Nc1ccc2c(c1)OCO2`, the inhibition is 8.94%.
The same measure for `CC(CCc1ccccc1)NC(=O)c1ccc(Br)o1` (stereo not drawn): -7.32%; for `CCOc1ccccc1Nc1nnc(SCC(=O)Nc2cc(C)on2)s1`: 8.96%.
Consider `CCOC(=O)C1=C(CNC2CCCCC2)NC(=O)NC1c1cc(C)ccc1C` (stereo not drawn), for which the inhibition was -0.495%.
Consider `Cn1c(=O)c(C(=O)Nc2ncccn2)c(O)c2ccccc21`, for which the inhibition was -4.57%.
As for `CC1CCCC(C)N1CCCNC(=O)c1cc2c(=O)n(C)c3ccccc3c2n1C` (stereo not drawn), the figure is 7.08%; as for `CC(C)N1C(=O)C2C(C(=O)NC3CCCCC3)C3C=CC2(O3)C1C(=O)NC1CCCC1` (stereo not drawn), -8.37%; as for `CCn1c(SCC(=O)Nc2cc(C)ccc2C)nnc1-c1cnccn1`, -6.74%.
With `Cn1c(C(=O)NCCN2CCc3ccccc3C2)cc2c(=O)[nH]c3ccccc3c21`, the inhibition was 45.6% (active).
As for `Cc1cccc(N2CCN(C(c3ccccc3)c3nnnn3CC3CCCO3)CC2)c1C` (stereo not drawn), the figure is 6.28%; as for `Cc1ccc(-c2nnc(SC(C)C#N)n2N)cc1` (stereo not drawn), -1.33%; as for `CC1CCCC(NC(=O)CN2CCN(Cc3ccc(Cl)cc3)C2=O)C1C` (stereo not drawn), -3.54%.
The same measure for `c1ccc2c(c1)OCC(CNc1ncnc3nc[nH]c13)O2` (stereo not drawn): -0.615%; for `NC(=O)Cn1c(=O)oc2ccccc21`: 0.705%; for `Cn1c(=NC(=O)CSCC(=O)N2CCOCC2)sc2ccccc21`: 14.7%.
As for `COC(=O)[C@H](CCSC)NC(=O)Nc1ccc(OC)cc1`, the figure is -1.09%; as for `CCC(C)Sc1nnc(-c2c[nH]c3ccccc23)n1CCOC` (stereo not drawn), -1.22%; as for `CCOc1cc(C(=O)Nc2ncccn2)cc(OCC)c1OCC`, 31.7%.
In the case of `CCN(CC)S(=O)(=O)c1ccc(NC(=O)CN(c2cccc(F)c2)S(C)(=O)=O)cc1`, the inhibition is -8.46%.
As for `O=C(NCCCN1CCOCC1)c1cc(-c2ccc(Cl)cc2)on1`, the figure is -0.13%; as for `CC(=O)Nc1cccc(NC(=O)c2c(-c3ccccc3)noc2C)c1`, -5.8%.
The same measure for `CC1=C(C(=O)OCc2ccccc2)C(c2ccco2)n2ncnc2N1` (stereo not drawn): 6.81%.
The same measure for `Cc1ccc2c(c1)N(C(=O)CCC(=O)N1CCc3ccccc3C1)CCO2`: -12.7%; for `COC(=O)c1[nH]c2ccccc2c1NC(=O)CN1CCCc2ccccc21`: 15.9%.
Regarding `COCCCn1c(CCC(=O)O)ccc1-c1ccc(F)cc1`, the inhibition was -19.4%.
On to `CCC(C)n1[nH]c(=O)c2c(C)cc(C)nc21` (stereo not drawn), for which the inhibition is 12.4%.
As for `O=C(O)c1ccc(-n2cccc2)cc1O`, the figure is 5.17%.
As for `CSCC[C@H](NC(=O)NCCc1ccc(F)cc1)C(=O)O`, the figure is -4.51%; as for `O=C(O)CSCNC(=O)CC12CC3CC(CC(C3)C1)C2`, 1.12%.
The same measure for `Cc1cccc(N2CCN(C(=O)C3CCN(S(=O)(=O)c4cnc[nH]4)CC3)CC2)c1C`: -2.09%; for `Cc1ccc(-c2noc(CSc3nnc(-c4ccccc4)n3C)n2)cc1`: -4.08%.
Consider `Cc1ccsc1C(C(=O)NC1CCCCC1)N(C(=O)Cc1cccs1)C1CC1` (stereo not drawn), for which the inhibition was 6.71%.
As for `CCOc1ccc(OCC)c(NC(=O)CN(C)S(=O)(=O)c2cccc3nsnc23)c1`, the figure is -22.2%.
On to `COc1ccc(N(CC(=O)NC(C)(C)C)C(=O)c2ccco2)cc1`, for which the inhibition was 10.2%.
Turning to `CCC(=O)NC(=Nc1nc2ccccc2s1)NC(=O)CC`, the inhibition is -2.2%.
For `COCCn1c(CN(Cc2ccccc2)Cc2ccccc2)nc2c1c(=O)n(C)c(=O)n2C`, the inhibition was 9.43%.
As for `Cc1ccc(C(=O)NCC(=O)O)cc1S(=O)(=O)N1CCCCC1`, the figure is -10.7%; as for `CCCCSc1nnc(-c2ccc(C)cc2)o1`, 0.235%; as for `Cc1noc(NS(=O)(=O)c2ccc(N3CC(O)=C(c4ccccc4)C3=N)cc2)c1C`, -12.9%.
As for `COc1cccc(-c2nc3n(n2)C(c2ccccc2Cl)C(C(N)=O)=C(C)N3)c1` (stereo not drawn), the figure is -4.19%.
With `CC(=O)NCCc1ccc(S(=O)(=O)N(C)C2CCS(=O)(=O)C2)cc1` (stereo not drawn), the inhibition is 30%.
As to `Cn1c(=O)[nH]c(=O)c2c1nc(N1CCCCCC1)n2CC(=O)c1ccccc1`, the inhibition is 12.8%.
The same measure for `COC(=O)C1(S(=O)(=O)C2(C(=O)OC)CCCC2)CCCC1`: -5.82%; for `COC(=O)c1ccc(NC(=O)CN(c2ccc(C)cc2)S(=O)(=O)c2c(C)n[nH]c2C)cc1`: -7.46%.
As for `O=C(c1ccc2c(c1)C(=O)N(c1ccc(Cl)cc1)C2=O)N1CCN(c2ccccn2)CC1`, the figure is 2.28%; as for `Cc1ccccc1NC(=O)CNc1ccccc1N1CCCCC1`, -4.53%; as for `COc1ccc(-c2ccc(-c3noc(-c4ccncc4)n3)c(OC)n2)cc1`, 6.8%.
As for `CCOc1ccc(NC(=O)Nc2ccc(N(C)C(C)=O)cc2)cc1`, the figure is -16.6%.
In the case of `COc1ccc(Br)cc1S(=O)(=O)N1CCN=C1C`, the inhibition was -2.2%.
The same measure for `Cc1c2cnn(-c3ccccc3)c(=O)c2c(C)n1CCCC(=O)N1CCN(C)CC1`: -3.9%; for `C=CCNC(=O)C1CC=CCC1C(=O)O` (stereo not drawn): -2.51%; for `Cn1c(=NC(=O)CSCC(=O)N2CCCCC2)sc2ccccc21`: 6.42%.
As for `Cc1ccc(C(=O)Nc2ccc3c(c2)OCO3)cc1S(=O)(=O)N1CCCCC1`, the figure is 85.5% (active); as for `Nc1nnc(C2CCCC2)s1`, 14.3%.
The same measure for `O=c1/c(=C/c2ccc(CNS(=O)(=O)c3ccccc3)o2)sc2n1CCN=2`: -0.38%.
For the molecule `CCN(CC)P(=O)(/C(Cl)=C\Nc1c(C)n(C)n(-c2ccccc2)c1=O)N(CC)CC`, the inhibition is 0.845%.
As for `COC(CCN(C)C)(c1ccccc1)c1ccccc1`, the figure is -4.38%.
As for `Cc1ccc(S(=O)(=O)NCc2cn3ccsc3n2)c(C)c1`, the figure is -2.17%; as for `Cc1cc(C)nc(SCc2ccccc2C#N)n1`, -2.31%; as for `CCN(CC)C(=O)CSc1nnc(-c2ccc(S(=O)(=O)NCc3ccccc3Cl)cc2)o1`, 6.42%.
`Cc1ccc(-c2nc(CS(=O)CC(=O)N3CCN(c4ncccn4)CC3)c(C)o2)cc1` (stereo not drawn): the inhibition was 7.31%.
The same measure for `C#CCN1CC(C)/C(=N/O)CC1C` (stereo not drawn): -8.55%; for `CC12COC3(C(=O)Nc4ccc(Cl)cn4)CC1CCC32C` (stereo not drawn): -6.89%.
As to `CSc1sc(C)cc1C1C(C#N)=C(N)N(c2cccnc2)C2=C1C(=O)CCC2` (stereo not drawn), the inhibition was 1.56%.
The same measure for `CCc1ccccc1NC(=O)CSc1nnc([C@@H](NC(=O)OC(C)(C)C)C(C)C)o1`: 9.29%; for `Cc1nn(C)c(C)c1S(=O)(=O)N1CCc2ccccc21`: -5.94%.
`CCOC(=O)N1CCC(NC(=O)CCc2cn(C)c3ccccc23)CC1`: the inhibition is -4.61%.
`O=C(Nc1cccnc1)c1noc2c1CCCCC2`: the inhibition is 10.9%.
As for `N#Cc1nc(N)nc(N(c2ccccc2)c2ccccc2)n1`, the figure is 49.2% (active); as for `O=C(C1CCN(c2nnc(-n3cccc3)s2)CC1)N1CCc2ccccc2C1`, 4.27%.
As for `CCn1cc(C(=O)NCc2ccc(OC)cc2OC)c(=O)c2ccc(C)nc21`, the figure is 0.185%.
As for `COc1cc(C(=O)N(Cc2ccc(N(C)C)cc2)C2CCS(=O)(=O)C2)cc(OC)c1OC` (stereo not drawn), the figure is 0.64%; as for `Cc1nnc(C)n1/N=C/c1ccc(C(C)C)cc1`, 5.16%; as for `CCN(CC)S(=O)(=O)c1ccc2nc(CSc3nnnn3-c3ccc(O)cc3)[nH]c2c1`, -6.33%.
Consider `CCOc1ccc2[nH]c(=O)c(CN(Cc3nnnn3Cc3ccccc3)CC3CCCO3)cc2c1` (stereo not drawn), for which the inhibition is 6.16%.
In the case of `Cc1ccc(C(=O)NCC2CCCO2)o1` (stereo not drawn), the inhibition was 0.56%.
The same measure for `Cc1ccc(NC(=O)CS(=O)CC(=O)N(c2ccccc2)C(C)C(=O)NC2CCCC2)cc1` (stereo not drawn): -27.8%.
As for `COc1ccc(-c2noc(CN(C)S(=O)(=O)c3ccc(C)cc3)n2)cc1`, the figure is 8.41%; as for `Fc1ccc2[nH]c3c(N4CCN(Cc5ccc6c(c5)OCO6)CC4)ncnc3c2c1`, -6.06%; as for `O=C(COc1ncnc2ccccc12)NC(=O)NCc1ccccc1`, -8.35%.
The same measure for `O=c1cc(CO)oc(CN2CCC(Cc3ccccc3)CC2)c1O`: 4.81%.
As for `Cc1cc(Nc2cccc(C)c2C)n2ncnc2n1`, the inhibition was -1.92%.
The same measure for `COc1ccc(C(=O)Nc2ccc3c(c2)OCO3)cc1OC`: -4.12%; for `Cc1ccc(S(=O)(=O)N2CCCC2C(=O)NCc2ccco2)cc1` (stereo not drawn): 12.5%; for `O=C(O)C1C2C=CC(C2)C1C(=O)N1CCN(CCO)CC1` (stereo not drawn): 3.18%.
As for `COc1ccc(-c2cc3n(n2)CCc2nc4ccccc4n2-3)cc1`, the figure is -5.35%.
As for `CCCNS(=O)(=O)c1ccc(CCC(=O)NCc2cccnc2)cc1`, the figure is -3.48%; as for `CCOC(=O)CSc1nnc(CNc2nc(-c3ccccc3)cs2)n1C`, -5.74%; as for `O=C(CCCn1c(=O)[nH]c2cc(Cl)ccc2c1=O)NCCN1CCN(c2ccccc2)CC1`, 13.6%.
Take `CCOC(=O)CCCNC(=O)CN1C(=O)NC(CCc2ccccc2)C1=O` (stereo not drawn): the inhibition is -3.72%.
As for `Cn1cnc2c1c(=O)n(Cc1c(Cl)cccc1Cl)c(=O)n2C`, the figure is -2.21%; as for `CCOc1ccc(C2C(C(=O)O)c3ccccc3C(=O)N2CCN2CCOCC2)cc1` (stereo not drawn), 39.9%; as for `O=C(c1ccc(S(=O)(=O)N2CCOCC2)cc1)N1CCN(c2ccccc2)CC1`, -24.7%.
The same measure for `COCCn1c(=O)[nH]c2cc(C(=O)NCc3cccnc3)ccc2c1=O`: 4.14%.
As for `CCCCc1cc(=O)oc2cc(C)cc(OCc3nn[nH]n3)c12`, the inhibition was 1.43%.
The same measure for `CCc1c(C)nc(N)n2c(SCC(=O)N3CCN(c4ccccc4)CC3)nnc12`: -12.8%.
As for `CC(C)(CSc1nncn1/N=C/c1ccco1)NS(=O)(=O)c1ccc(Cl)cc1`, the figure is 6.83%; as for `CC(C)c1ccc(NS(=O)(=O)c2cn(C)c(=O)n(C)c2=O)cc1`, -0.575%; as for `COC(=O)CN(c1nc(C)c(Cl)c(OC)n1)S(=O)(=O)c1ccc(C)cc1`, 3.91%.
In the case of `CCN(CCCCOC(=O)c1ccc(OC)c(OC)c1)C(C)Cc1ccc(OC)cc1` (stereo not drawn), the inhibition was 14.3%.
The same measure for `CCNS(=O)(=O)c1ccc(NC(=O)Nc2cccc(C(F)(F)F)c2)cc1`: -6.53%; for `CCOC(=O)c1c(NC(=O)c2ccc(Br)o2)sc2c1CCCC2`: -2.96%; for `CC1CC(c2ccccc2)n2nc(NC(=O)c3cccs3)nc2N1` (stereo not drawn): 7.8%.
In the case of `CCCc1nc(-c2ccccc2O)n(-c2ccccc2)n1`, the inhibition is -4.97%.
As for `CN1CCN(CC(O)COCc2ccc3c(c2)OCO3)CC1` (stereo not drawn), the figure is 5.75%.
As for `Cc1cccc(N2CCN(C(=O)c3cc4c(=O)[nH]c5ccccc5c4n3C)CC2)c1C`, the figure is 16.8%; as for `C=C(C)Cn1c(N2CCCC2)nc2c1c(=O)[nH]c(=O)n2C`, -0.005%.
With `CCOC(=O)C1CCCN(C(=O)Cn2ncc3c(=O)oc4ccc(C)cc4c32)C1` (stereo not drawn), the inhibition is 7.33%.
`COc1cc(Cl)cc(C2NC(=O)NC(C)=C2C(=O)NCc2ccccc2)c1O` (stereo not drawn): the inhibition was 7.15%.
Turning to `CCOC(=O)CSc1nccc(N(C)C)c1C#N`, the inhibition was 14.4%.
As for `O=C(NCCCN1CCN(Cc2ccccc2)CC1)C1CCN(S(=O)(=O)N2CCCC2)CC1`, the figure is 17.9%; as for `CC(C)n1c(C(O)c2ccccc2)nc2ccccc21` (stereo not drawn), -7.12%.
As for `CCn1c(=O)cc(O)c2ccccc21`, the figure is 9.68%.

These data come from PubChem BioAssay AID501 (PCMD, 2006).
